Structures can show the parent of a compound that is named as a salt.
These compounds were tested on primary human hepatic stellate cells (donor 1) (assay: PSMB2 reference mRNA level vs DMSO (fold); higher = more PSMB2 expression). Conditions: 48 h.
Procedure: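 Secondary qRT-PCR screen in primary human HSCs (donor 1), 384-well plates, with compounds dispensed in quadruplicate and incubated for 48 h. Cells-to-CT lysates were used for multiplexed TaqMan qPCR of ACTA2 or COL1A1 with PSMB2 as reference. Fold changes versus DMSO come from a linear model (Ct_gene ~ Ct_PSMB2 + plate + chemical). A hit is defined as COL1A1 and ACTA2 FC <0.5 (FDR <0.05) with PSMB2 between 0.2 and 2.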
`CN(C)CCCCC(=O)Nc1ccc(NC(=S)NC(=O)c2ccc(C(C)(C)C)cc2)cc1` [Tenovin-6] (33.3333 µM) was tested, and the “PSMB2 reference mRNA level” value was 0.000996.
In the case of `NS(=O)(=O)C#Cc1ccccc1` [Pifithrin->m] (33.3333 µM), the “PSMB2 reference mRNA level” value is reported as 5.28.
`CN1CCN(C2=Cc3ccccc3Oc3ccc(Cl)cc32)CC1` (33.3333 µM) was tested, and the “PSMB2 reference mRNA level” value was 0.977.
For `O=C1NC(=O)/C(=C/c2ccc(-c3ccc(F)cc3O)o2)S1` (33.3333 µM), the “PSMB2 reference mRNA level” value was 3.41.
With `CC(C)NCCCn1c(Sc2cc3c(cc2I)OCO3)nc2c(N)ncnc21` (33.3333 µM) the “PSMB2 reference mRNA level” value was 0.581.
For `[O-][S+](c1ccccc1)c1ccc2nnnn2n1` (stereo not given) (33.3333 µM), the “PSMB2 reference mRNA level” value was 0.000399.
For `OCCN1CCN(CCCN2c3ccccc3Sc3ccc(C(F)(F)F)cc32)CC1` (33.3333 µM), the “PSMB2 reference mRNA level” value was 0.145.
`CN1CCCN(C(c2ccccc2)c2ccc(Cl)cc2)CC1` (stereo not given) [Homochlorcyclizine dihydrochloride] (33.3333 µM) was tested, and the “PSMB2 reference mRNA level” value was 1.19.
With `CN1CCN2c3ccccc3Cc3ccccc3C2C1` (stereo not given) [Mianserin hcl] (25.2333 µM) the “PSMB2 reference mRNA level” value was 1.26.
For `Cc1ccc(NC(=O)c2ccc(CN3CCN(C)CC3)cc2)cc1Nc1nc(-c2cccnc2)cs1` [Masitinib (AB1010, Masivet)] (6.66667 µM), the “PSMB2 reference mRNA level” value was 0.679.
With `Nc1ccc(C(=O)Nc2cccc(-c3nc(N4CCOCC4)c4oc5ncccc5c4n3)c2)cn1` (6.66667 µM) the “PSMB2 reference mRNA level” value was 3.27.
In the case of `CCN(CC)CCNC(=O)c1c(C)[nH]c(/C=C2\C(=O)Nc3ccc(F)cc32)c1C` (6.66667 µM), the “PSMB2 reference mRNA level” value is reported as 2.81.
With `Cc1[nH]c(/C=C2\C(=O)Nc3ccc(S(=O)(=O)N(C)c4cccc(Cl)c4)cc32)c(C)c1C(=O)N1CCN(C)CC1` (33.3333 µM) the “PSMB2 reference mRNA level” value was 0.98.
`Cc1cc(Nc2cc(N3CCN(C)CC3)nc(/C=C/c3ccccc3)n2)n[nH]1` (11.1 µM) was tested, and the “PSMB2 reference mRNA level” value was 0.122.
With `C[C@H]1O[C@@H](O[C@H]2[C@@H](O)C[C@H](O[C@H]3[C@@H](O)C[C@H](O[C@H]4CC[C@@]5(C)[C@H](CC[C@@H]6[C@@H]5C[C@@H](O)[C@]5(C)[C@@H](C7=CC(=O)OC7)CC[C@]65O)C4)O[C@@H]3C)O[C@@H]2C)C[C@H](O)[C@@H]1O` [Digoxin] (33.3333 µM) the “PSMB2 reference mRNA level” value was 1.06.
In the case of `CN1CCC(NC(=O)c2cc(-c3c(O)cc(O)cc3Oc3ccc([N+](=O)[O-])cc3)on2)CC1` (33.3333 µM), the “PSMB2 reference mRNA level” value is reported as 0.306.
For `COC(=O)C[C@](O)(CCCC(C)(C)O)C(=O)O[C@@H]1C(OC)=C[C@]23CCCN2CCc2cc4c(cc2[C@H]13)OCO4` [Homoharringtonine] (33.3333 µM), the “PSMB2 reference mRNA level” value was 0.38.
`C[C@@H]1CN(CCCn2c3ccccc3c3ccccc32)C[C@H](C)N1` [Rimcazole dihydrochloride] (33.3333 µM) was tested, and the “PSMB2 reference mRNA level” value was 0.0107.
`CC(C)(C)c1cc(NC(=O)Nc2ccc(-c3cn4c(n3)sc3cc(OCCN5CCOCC5)ccc34)cc2)no1` [Quizartinib  (AC220)] (11.1 µM) was tested, and the “PSMB2 reference mRNA level” value was 2.12.
For `Clc1ccc(C2(c3ccc(-c4cn[nH]c4)cc3)CCNCC2)cc1` (33.3333 µM), the “PSMB2 reference mRNA level” value was 0.745.
In the case of `COc1cc2ncn(-c3cc(OCc4ccccc4C(F)(F)F)c(C(N)=O)s3)c2cc1OC` (33.3333 µM), the “PSMB2 reference mRNA level” value is reported as 1.6.
In the case of `N=C(N)SCCc1ccc(OCc2ccc([N+](=O)[O-])cc2)cc1` [KB-R7943 mesylate] (33.3333 µM), the “PSMB2 reference mRNA level” value is reported as 0.61.
In the case of `C[C@]12CC[C@H](O)CC1=CC[C@@H]1[C@@H]2CC[C@]2(C)C(n3cnc4ccccc43)=CC[C@@H]12` [Galeterone] (33.3333 µM), the “PSMB2 reference mRNA level” value is reported as 0.0945.
In the case of `CCN(CC)CC#CCOC(=O)C(O)(c1ccccc1)C1CCCCC1` (stereo not given) [Oxybutynin chloride] (16.9333 µM), the “PSMB2 reference mRNA level” value is reported as 1.08.
In the case of `CNCCCC1c2ccccc2C=Cc2ccccc21` [Protryptyline hydrochloride] (22.2333 µM), the “PSMB2 reference mRNA level” value is reported as 1.06.
For `CN(C)CCC(c1ccc(Br)cc1)c1ccccn1` (stereo not given) [Brompheniramine maleate] (33.3333 µM), the “PSMB2 reference mRNA level” value was 1.3.
In the case of `NC1(c2ccc(-c3nc4ccn5c(=O)[nH]nc5c4cc3-c3ccccc3)cc2)CCC1` (11.1 µM), the “PSMB2 reference mRNA level” value is reported as 3.72.
With `CCN(CC)CCOc1ccc(Cc2ccccc2)cc1` [DPPE fumarate] (33.3333 µM) the “PSMB2 reference mRNA level” value was 0.798.
With `CNc1nccc(-c2cccnc2Oc2cc(C(=O)Nc3cccc(C(F)(F)F)c3)ccc2C)n1` (33.3333 µM) the “PSMB2 reference mRNA level” value was 0.887.
`CC#CCOC(=O)c1c(C)nc2sc3c(c2c1N)CCC(O)C3` (stereo not given) (33.3333 µM) was tested, and the “PSMB2 reference mRNA level” value was 0.434.
In the case of `CN1CCC(CNc2ccc3ncc(-c4cccc(OC(F)(F)F)c4)n3n2)CC1` (6.66667 µM), the “PSMB2 reference mRNA level” value is reported as 0.712.
In the case of `CS(=O)(=O)CCNCc1ccc(-c2ccc3ncnc(Nc4ccc(OCc5cccc(F)c5)c(Cl)c4)c3c2)o1` (6.66667 µM), the “PSMB2 reference mRNA level” value is reported as 1.27.
For `CN(C)Cc1c(C(=O)NCCOc2ccc(C(=O)NO)cc2)oc2ccccc12` (33.3333 µM), the “PSMB2 reference mRNA level” value was 0.5.
For `C[C@@H](CN1CCC(n2c(=O)[nH]c3cc(Cl)ccc32)CC1)NC(=O)c1ccc2ccccc2c1` (33.3333 µM), the “PSMB2 reference mRNA level” value was 0.16.
For `O=C1Nc2ccccc2/C1=C1/Nc2ccccc2C1=O` [Indirubin] (63.5333 µM), the “PSMB2 reference mRNA level” value was 1.03.
With `Cc1cc(C(=O)Nc2cc(Nc3ccc4c(/C=C/c5ccccn5)n[nH]c4c3)ccc2F)n(C)n1` (33.3333 µM) the “PSMB2 reference mRNA level” value was 0.985.
`CC[C@]1(O)C[C@@H]2CN(CCc3c([nH]c4ccccc34)[C@@](C(=O)OC)(c3cc4c(cc3OC)N(C)[C@H]3[C@@](O)(C(=O)OC)[C@H](OC(C)=O)[C@]5(CC)C=CCN6CC[C@]43[C@@H]65)C2)C1` [Vinblastine sulfate] (33.3333 µM) was tested, and the “PSMB2 reference mRNA level” value was 0.0998.
With `COc1ccccc1OCCNCC(O)COc1cccc2[nH]c3ccccc3c12` (stereo not given) [Carvedilol] (33.3333 µM) the “PSMB2 reference mRNA level” value was 2.15.
In the case of `O=C(O[C@H]1CN2CCC1CC2)N1CCc2ccccc2[C@@H]1c1ccccc1` [Solifenacin succinate] (33.3333 µM), the “PSMB2 reference mRNA level” value is reported as 0.935.
In the case of `CCCCCCCCc1ccc(CCC(N)(CO)CO)cc1` [Fingolimod (FTY720) HCl] (11.1 µM), the “PSMB2 reference mRNA level” value is reported as 3.91.
